Data: publication doi:10.1101/2024.03.05.583629

molecular target: pT7_6His-AlfaTag-ZIF268 (human, UniProt P18146 335-423); test: PADIT-seq; conditions: dsDNA, one strand shown

Row | Sequence | binding signal [log2FC]
1 | CTCGAGGATATCAAGATCTGGCCTCGGCGCGTCGGCGGGAACCTCTAGCTAGCCGACTCACTATAGGGATAATCGCCCTGAGCAAAGACC | 0.627 ± 0.116
2 | CTCGAGGATATCAAGATCTGGCCTCGGCGCGGTGGCGGGAACCTCTAGCTAGCCGACTCACTATAGGGATAATCGCCCTGAGCAAAGACC | 0.175 ± 0.118
3 | CTCGAGGATATCAAGATCTGGCCTCGGCCGCCCACAGGGAACCTCTAGCTAGCCGACTCACTATAGGGATAATCGCCCTGAGCAAAGACC | 0.494 ± 0.158
4 | CTCGAGGATATCAAGATCTGGCCTCGGCCGCCCAAACGGAACCTCTAGCTAGCCGACTCACTATAGGGATAATCGCCCTGAGCAAAGACC | 0.0706 ± 0.0989
5 | CTCGAGGATATCAAGATCTGGCCTCGGCCGCCCACCCGGAACCTCTAGCTAGCCGACTCACTATAGGGATAATCGCCCTGAGCAAAGACC | 0.112 ± 0.113
6 | CTCGAGGATATCAAGATCTGGCCTCGGCGCGTGGGGCGGAACCTCTAGCTAGCCGACTCACTATAGGGATAATCGCCCTGAGCAAAGACC | 0.735 ± 0.107
7 | CTCGAGGATATCAAGATCTGGCCTCGGCAGACCACGCGGAACCTCTAGCTAGCCGACTCACTATAGGGATAATCGCCCTGAGCAAAGACC | 0.0219 ± 0.102
8 | CTCGAGGATATCAAGATCTGGCCTCGGCGCGTGGAGGGGAACCTCTAGCTAGCCGACTCACTATAGGGATAATCGCCCTGAGCAAAGACC | 0.222 ± 0.116
9 | CTCGAGGATATCAAGATCTGGCCTCGGCCGCCTCCGCGGAACCTCTAGCTAGCCGACTCACTATAGGGATAATCGCCCTGAGCAAAGACC | 0.383 ± 0.0978
10 | CTCGAGGATATCAAGATCTGGCCTCGGCGCGTGGGATGGAACCTCTAGCTAGCCGACTCACTATAGGGATAATCGCCCTGAGCAAAGACC | 2.17 ± 0.107
